“And” between values parts separate entries of the source, which are not always exact repeats. Identical values can stand only once. Records with an inconclusive call do not appear. Some compounds were tested as several samples or in several runs, with calls that do not always agree. The source made the active and inactive calls.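 Rule for the calls, unless noted: active = normalized viability below 100% at a tested concentration; inactive = the rest.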
Assays:
[1] = growth inhibition of DIPG glioma cells, dose response, cell-based, SU-DIPG-XVII, MIPE5.0, CellTiter-Glo, qHTS (AID 1347060; cut-off not given, nearly all actives have AC50 up to about 26 µM;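 note: cells exposed to compound for 48 hours before viability readout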); settings: SU-DIPG-XVII viability, CellTiter-Glo ATP luminescence
[2] = growth inhibition of DIPG glioma cells, dose response, cell-based, SU-DIPG-XIII, MIPE4.0, CellTiter-Glo, qHTS (AID 1347061; cut-off not given, nearly all actives have AC50 up to about 37 µM;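 note: cells exposed to compound for 48 hours before readout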); settings: SU-DIPG-XIII viability, CellTiter-Glo ATP luminescence
[3] = growth inhibition of DIPG glioma cells, dose response, cell-based, JHH-DIPG-1, MIPE4.0, CellTiter-Glo, qHTS (AID 1347062; cut-off not given, nearly all actives have AC50 up to about 27 µM;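 note: cells exposed to compound for two days before readout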); settings: JHH-DIPG-1 viability, CellTiter-Glo ATP luminescence
[4] = growth inhibition of DIPG glioma cells, dose response, cell-based, SU-DIPG-IV, MIPE4.0, CellTiter-Glo, qHTS (AID 1347063; cut-off not given, nearly all actives have AC50 up to about 30 µM;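 note: compound exposure lasted 48 hours before the viability readout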); settings: SU-DIPG-IV viability, CellTiter-Glo ATP luminescence
[5] = growth inhibition of DIPG glioma cells, dose response, cell-based, SU-DIPG-XIII, MIPE5.0, CellTiter-Glo, qHTS (AID 1347064; cut-off not given, nearly all actives have AC50 up to about 23 µM;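 note: cells exposed to compound for 48 hours before the viability read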); settings: SU-DIPG-XIII viability, CellTiter-Glo ATP luminescence
[6] = viability loss in pontine glioma line – cell-based, SU-DIPG-XXV, MIPE5.0, CellTiter-Glo, qHTS, dose response (AID 1347065; cut-off not given, nearly all actives have AC50 up to about 26 µM;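 note: cells exposed to compound for 48 hours before ATP readout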); settings: CellTiter-Glo ATP luminescence
[7] = SU-DIPG-VI glioma cell viability, MIPE4.0 library, CellTiter-Glo luminescence, qHTS (AID 1347066; cut-off not given, nearly all actives have AC50 up to about 30 µM;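 note: cells exposed to compound for 48 hours before readout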); settings: CellTiter-Glo ATP luminescence
[8] = JHH-DIPG-1 glioma cell viability, MIPE5.0 library, CellTiter-Glo luminescence, qHTS (AID 1347067; cut-off not given, nearly all actives have AC50 up to about 26 µM;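 note: cells exposed to compound for 48 hours before readout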); settings: JHH-DIPG-1 glioma viability, CellTiter-Glo ATP luminescence
[9] = SU-DIPG-XXV glioma cell viability, MIPE5.0 library, qHTS (AID 1347068; cut-off not given, nearly all actives have IC50 up to about 30 µM;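 for IC50: cells exposed to compound for 48 hours before viability readout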)
[10] = ovarian cancer cell viability with rucaparib, profiling panel, oncology-focused library, rucaparib conditional (AID 1508598); settings: patient-derived ovarian cancer cells, CellTiter-Glo viability, 144 h, stronger effect = lower value
[11] = sensitizers of A549 cells to miR-34 induction, primary screen, imaging, A549 dox-inducible miR-34, nuclei and caspase counts (AID 1347080;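 active = compounds whose cell count with miR-34 switched on is under 0.7 times the count with it off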); settings: A549 miR-34 inducible, Hoechst nuclei count, 48 h
[12] = survival rescue of mitochondrial mutant cells in low glucose, primary screen, MELAS cybrids, Rieske KO mouse fibroblasts, CellTiter-Glo (AID 1508586;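 active = mean z-score across replicates of 1.96 or higher in either the MELAS or the Rieske mutant cell line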;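 note: z relative to plate mean and SD of compound and empty wells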)
[13] = modifiers of HSF1 nuclear foci, imaging, Selleck Cancer Library (AID 1347162; in the data active = plate-normalised HSF1 focus index below about 0.46); settings: human cells, at 10 µM; SSMD: measured here: HSF1 foci SSMD mean; cell count: measured here: cell number; plate-normalised HSF1 focus index: stronger effect = lower value
[14] = at 0.000305 µM, OCI-C5x cells, with rucaparib 10 µM, 100% = cells with rucaparib alone
[15] = at 0.000305 µM, OCI-C5x cells, without rucaparib
[16] = at 0.000305 µM, OCI-P5x cells, with rucaparib 20 µM, 100% = cells with rucaparib alone
[17] = at 0.000305 µM, OCI-P5x cells, without rucaparib
[18] = at 0.00122 µM, OCI-C5x cells, with rucaparib 10 µM, 100% = cells with rucaparib alone
[19] = at 0.00122 µM, OCI-C5x cells, without rucaparib
[20] = at 0.00122 µM, OCI-P5x cells, with rucaparib 20 µM, 100% = cells with rucaparib alone
[21] = at 0.00122 µM, OCI-P5x cells, without rucaparib
[22] = at 0.00488 µM, OCI-C5x cells, with rucaparib 10 µM, 100% = cells with rucaparib alone
[23] = at 0.00488 µM, OCI-C5x cells, without rucaparib
[24] = at 0.00488 µM, OCI-P5x cells, with rucaparib 20 µM, 100% = cells with rucaparib alone
[25] = at 0.00488 µM, OCI-P5x cells, without rucaparib
[26] = at 0.0195 µM, OCI-C5x cells, with rucaparib 10 µM, 100% = cells with rucaparib alone
[27] = at 0.0195 µM, OCI-C5x cells, without rucaparib
[28] = at 0.0195 µM, OCI-P5x cells, with rucaparib 20 µM, 100% = cells with rucaparib alone
[29] = at 0.0195 µM, OCI-P5x cells, without rucaparib
[30] = at 0.0781 µM, OCI-C5x cells, with rucaparib 10 µM, 100% = cells with rucaparib alone
[31] = at 0.0781 µM, OCI-C5x cells, without rucaparib
[32] = at 0.0781 µM, OCI-P5x cells, with rucaparib 20 µM, 100% = cells with rucaparib alone
[33] = at 0.0781 µM, OCI-P5x cells, without rucaparib
[34] = at 0.313 µM, OCI-C5x cells, with rucaparib 10 µM, 100% = cells with rucaparib alone
[35] = at 0.313 µM, OCI-C5x cells, without rucaparib
[36] = at 0.313 µM, OCI-P5x cells, with rucaparib 20 µM, 100% = cells with rucaparib alone
[37] = at 0.313 µM, OCI-P5x cells, without rucaparib
[38] = at 1.25 µM, OCI-C5x cells, with rucaparib 10 µM, 100% = cells with rucaparib alone
[39] = at 1.25 µM, OCI-C5x cells, without rucaparib
[40] = at 1.25 µM, OCI-P5x cells, with rucaparib 20 µM, 100% = cells with rucaparib alone
[41] = at 1.25 µM, OCI-P5x cells, without rucaparib
[42] = at 5 µM, OCI-C5x cells, with rucaparib 10 µM, 100% = cells with rucaparib alone
[43] = at 5 µM, OCI-C5x cells, without rucaparib
[44] = at 5 µM, OCI-P5x cells, with rucaparib 20 µM, 100% = cells with rucaparib alone
[45] = at 5 µM, OCI-P5x cells, without rucaparib
[46] = stronger effect = lower value, cell number ratio, induced over uninduced
[47] = measured here: relative caspase fold change +Dox/-Dox
[48] = measured here: total cells with miR-34 induction, stronger effect = lower value
[49] = measured here: total cells without miR-34 induction
[50] = MELAS cybrid survival, CellTiter-Glo 48 h, stronger effect = higher value
[51] = Rieske KO mouse fibroblast survival, CellTiter-Glo 72 h

Cc1cc(N2CCOCC2)cc2[nH]c(-c3c(NC[C@@H](O)c4cccc(Cl)c4)cc[nH]c3=O)nc12
inactive: outcome [9] | viability [10, 14] 117% | viability [10, 15] 119% | viability [10, 16] 135% | viability [10, 18] 126% | viability [10, 19] 114% | viability [10, 20] 133% | viability [10, 22] 123% | viability [10, 23] 109% | viability [10, 24] 130% | viability [10, 26] 119% | viability [10, 27] 118% | viability [10, 28] 133% | viability [10, 30] 126% | viability [10, 31] 123% | viability [10, 32] 118% | viability [10, 34] 123% | viability [10, 35] 123% | viability [10, 38] 133% | viability [10, 39] 126%
active: AC50 [1] 0.742 µM | AC50 [2] 1.48 µM | AC50 [3] 13.2 µM | AC50 [4] 7.43 µM | AC50 [5] 0.209 µM | AC50 [6] 0.263 µM | AC50 [7] 0.0526 µM | AC50 [8] 3.72 µM | viability [10, 17] 99.5% | viability [10, 21] 97.6% | viability [10, 25] 98.9% | viability [10, 29] 96.1% | viability [10, 33] 83.6% | viability [10, 36] 79.9% | viability [10, 37] 66.6% | viability [10, 40] 41.4% | viability [10, 41] 53.5% | viability [10, 42] 37.3% | viability [10, 43] 80.4% | viability [10, 44] 0.53% | viability [10, 45] 12.5%

Clc1ccc(C(c2ccc(Cl)cc2)n2cc[n+](CC(OCc3ccc(Cl)cc3Cl)c3ccc(Cl)cc3Cl)c2)cc1 (stereo not given)
active: AC50 [1] 2.95 µM | AC50 [2] 23.5 µM | AC50 [3] 16.6 µM | AC50 [4] 9.35 µM | AC50 [5] 2.63 µM | AC50 [6] 2.35 µM | AC50 [7] 13.2 µM | AC50 [8] 2.63 µM | IC50 [9] 3.72 µM

Cc1ccc(C(N)=O)cc1Nc1nccc(-c2cn(C(C)C)c3cnccc23)n1
active: AC50 [1] 9.34 µM | AC50 [2] 18.7 µM | AC50 [3] 9.35 µM | AC50 [4] 8.33 µM | AC50 [5] 11.8 µM | AC50 [6] 7.42 µM | AC50 [7] 13.2 µM | IC50 [9] 11.8 µM

O=C1c2ccccc2-[n+]2ccc3c([nH]c4ccccc43)c21
active: AC50 [1] 2.35 µM | AC50 [2] 2.64 µM | AC50 [3] 0.743 µM | AC50 [4] 2.09 µM | AC50 [5] 2.35 µM | AC50 [6] 2.63 µM | AC50 [7] 1.66 µM | AC50 [8] 2.35 µM

CNC(=O)c1ccccc1Nc1nc(Nc2ccc(N3CCOCC3)cc2OC)ncc1Cl
0.999: fold change [11, 47]
1730: cell count [11, 49]
1560: cell count [11, 48]
inactive: fold change [11, 46] 0.899 | z-score [12, 50] 0.492
-1.89: z-score [12, 51]
active: AC50 [1] 0.59 µM | AC50 [2] 5.9 µM | AC50 [3] 1.48 µM | AC50 [4] 2.96 µM | AC50 [5] 0.235 µM | AC50 [6] 0.186 µM | AC50 [8] 0.661 µM | IC50 [9] 1.05 µM

Cc1nc(Nc2n[nH]c3c2CN(C(=O)N[C@H](CN(C)C)c2ccccc2)C3(C)C)c2sccc2n1
active: AC50 [1] 3.72 µM | AC50 [2] 10.5 µM | AC50 [3] 2.09 µM | AC50 [4] 2.96 µM | AC50 [5] 1.18 µM | AC50 [6] 2.09 µM | AC50 [7] 8.33 µM | AC50 [8] 2.95 µM | IC50 [9] 4.17 µM | viability [10, 24] 85.5% | viability [10, 25] 84.6% | viability [10, 27] 66.6% | viability [10, 28] 68.4% | viability [10, 29] 66.2% | viability [10, 30] 90.6% | viability [10, 31] 73.2% | viability [10, 32] 59.9% | viability [10, 33] 60.2% | viability [10, 35] 88% | viability [10, 36] 44.2% | viability [10, 37] 48.5% | viability [10, 38] 85.2% | viability [10, 39] 95.2% | viability [10, 40] 24.7% | viability [10, 41] 39.9% | viability [10, 42] 8.03% | viability [10, 43] 10.2% | viability [10, 44] 8.49% | viability [10, 45] 4.16%
inactive: viability [10, 14] 107% | viability [10, 15] 125% | viability [10, 16] 108% | viability [10, 17] 104% | viability [10, 18] 112% | viability [10, 19] 126% | viability [10, 20] 102% | viability [10, 21] 108% | viability [10, 22] 106% | viability [10, 23] 106% | viability [10, 26] 107% | viability [10, 34] 101%

CN1CCN(c2ccc3nc(-c4c(N)c5c(F)cccc5[nH]c4=O)[nH]c3c2)CC1
3.68 (active) and -0.215 (inactive): z-score [12, 50]
-0.494 and -0.354: z-score [12, 51]
5510: cell count [13]
active: AC50 [1] 0.525 µM | AC50 [2] 2.96 µM | AC50 [3] 26.4 µM | AC50 [4] 23.5 µM | AC50 [5] 1.05 µM | AC50 [6] 0.468 µM | AC50 [7] 20.9 µM | AC50 [8] 11.8 µM | viability [10, 28] 99.7% | viability [10, 29] 76.1% | viability [10, 41] 90.6% | viability [10, 42] 3.71% | viability [10, 43] 73% | viability [10, 44] 42.5% | viability [10, 45] 50%
472 and 732: cell count [11, 49]
0.308 and 0.757: fold change [11, 47]
-9.43: SSMD [13]
inactive: fold change [11, 46] 1.57 and 1.08 | plate-normalised HSF1 focus index [13] 0.516 | viability [10, 14] 112% | viability [10, 15] 107% | viability [10, 16] 123% | viability [10, 17] 105% | viability [10, 18] 111% | viability [10, 19] 104% | viability [10, 20] 118% | viability [10, 21] 107% | viability [10, 22] 121% | viability [10, 23] 115% | viability [10, 24] 136% | viability [10, 25] 109% | viability [10, 26] 104% | viability [10, 27] 112% | viability [10, 30] 118% | viability [10, 31] 143% | viability [10, 32] 133% | viability [10, 33] 107% | viability [10, 34] 125% | viability [10, 35] 119% | viability [10, 36] 129% | viability [10, 37] 104% | viability [10, 38] 148% | viability [10, 39] 127% | viability [10, 40] 123%
744 and 794: cell count [11, 48]

— PubChem BioAssay
